Out of some 69,000 compounds screened, about 8,600 (12%) showed an effect of 50% or more. The sample holds strong results, similar compounds and a random draw of the others, so the mix is not that of the screen.
System: Plasmodium berghei
Assay: Screen against P. berghei liver stage (PbLuc), transformed with Luciferase, at 10uM
Format: functional, HepG2
Conditions: tested at 10 uM

SMILES | INHIBITION [%]
O=C(NCCc1csc(-c2ccncc2)n1)C1CC(=O)N(C2CC2)C1 (stereo not drawn) | 2.66
Cc1ccc(-c2nc(CN3CCN(CCO)CC3)co2)cc1 | 27.4
CCC(CC)(CNC(=O)OC(C)(C)C)NC(=O)C1CC1 | -120
COc1ccc2c(OCC(=O)NC(C)(C)C)ccnc2c1 | 29.6
CN1CC2(CCN(Cc3cccnc3)CC2)c2cccc(F)c21 | -16.9
O=C(c1ccccc1)C1CCN(c2cncc(-n3cccn3)n2)CC1 | 74.8
COc1ccccc1C(=O)N1CCN(C(=O)CCCc2cn[nH]c2)CC1 | 32
Cc1cn2c(n1)CCC(NC(=O)CCCn1cncn1)C2 (stereo not drawn) | 29.2
CC(C)(C)c1cc(C[C@H]2CNCC[C@H]2CC(=O)Nc2ccccc2)no1 | 44.4
Cc1c(C(C)NCc2cnn(C)c2)cnn1-c1ccccc1 (stereo not drawn) | 43
CC(C)(C)N1CC(C(=O)NCc2cn3cccnc3n2)CC1=O (stereo not drawn) | 53.9
CCOc1ccc(-n2nnc(C(=O)O)c2-c2ccccn2)cc1 | -31.6
COC(=O)C(NC(=O)C1CCC1)c1cc(F)ccc1F (stereo not drawn) | -19.9
CC(C)Cc1nnc(NC(=O)NC(CCO)c2cccs2)s1 (stereo not drawn) | 36
c1coc(CN2CC[C@@H]3O[C@@H](COCc4ccncc4)CC[C@@H]32)c1 | 0.164
Cc1nn(C)cc1-c1cc(C(F)(F)F)nc(NC2CCN(C)CC2)n1 | 40.5
Cc1ccc(OC2(C(=O)NC(C)Cc3ccncc3)CCNCC2)cc1 (stereo not drawn) | 26.7
CCC(=O)N1CCN(c2ncnc3c(C)nn(C)c23)CC1 | 50.7
COc1ccc(OC2CCN(C(=O)C3CCCN(C)C3)CC2)cc1 (stereo not drawn) | 67.5
COCCNc1nc(C)nc2c1CCN(CC1CCC(N)CC1)CC2 (stereo not drawn) | 26.6
O=C(NCC1CCCN(C(=O)NCCc2ccccc2)C1)c1ccco1 (stereo not drawn) | 59.1
Nc1ncc(-c2csc(NC(=O)C[C@H]3COCCN3)n2)cn1 | -7.79
CCN(CC)C(=O)CSc1ncc[nH]1 | 44.2
CCC(=O)NC(C)c1ccccc1C (stereo not drawn) | 10.06
COc1ccc(OC)c(CN2CCC(c3cc(O)nc(C)n3)C2)c1 (stereo not drawn) | 41.2
CC(=O)N1CC[C@H]2OCC[C@@H](C(=O)Nc3cccnc3C)[C@H]2C1 | -14.2
Cc1noc(C)c1-c1nc(C2CCCN(C(=O)CCN)C2)ccc1CO (stereo not drawn) | -10.2

SMILES | INHIBITION [%]
CN(C(=O)c1cccc2[nH]ncc12)C1CCN(c2ccccn2)CC1 | 59.7
CCN1CCOCC2(CCCN(C(=O)c3ccncc3F)C2)C1 (stereo not drawn) | 27.2
COc1ccnc(N2CCN(C(=O)Cc3ccn(C(C)C)n3)CC2)n1 | -47.6
Cc1nccc(C2CCCN(S(=O)(=O)N3CCOCC3)C2)n1 (stereo not drawn) | 24.075
Cc1ccnn1CC(=O)N1CCN(C2CCc3ccccc3C2)CC1 (stereo not drawn) | 10.7
CCn1cncc1-c1nc2c([nH]1)CC(C)(C)CNC2=O | -23.2
CS(=O)(=O)c1ccc(NCCC2CCCO2)c(S(C)(=O)=O)c1 (stereo not drawn) | 15.2
Cc1ccc(CN2CCc3onc(COc4cccnc4)c3C2)s1 | 27.6
CSCCC(=O)N1CC[C@@H](N2CCN(c3ccccc3F)CC2)[C@H](O)C1 | 48.9
c1cnc(N2CCO[C@@H]3CN(Cc4ccoc4)C[C@@H]3C2)nc1 | 33.5
NCC1Cc2cc(-c3nccc(N4CCC(O)CC4)n3)cc(Cl)c2O1 (stereo not drawn) | 43.9
CCn1ccnc1CN1CCCC1Cn1cc(C)cn1 (stereo not drawn) | -53.5
CC(C)N1CCC(NCc2cccnc2N(C)Cc2ccccc2)CC1 | 37.8
O=C(NCCc1ccccc1)N1CCCCC1C1OCCO1 (stereo not drawn) | 25.7
COc1ccc(OCCc2cc(C3CNCCO3)nn2C)cc1 (stereo not drawn) | -5.8
COc1cccc(CNC(=O)CCC2=Nc3ccccc3S(=O)(=O)N2)c1 | 57
CN1CC(=O)N(c2ccccc2)CC12CCN(CC1CC1)C2 (stereo not drawn) | 48.9
O=c1n(CCSCCOc2ccc(Br)cc2)nc2ccccn12 | 2.49
CC(C)Cc1noc(CN(C)c2ncccn2)n1 | -33.3
COc1ccccc1C(=O)N(C)Cc1ncc(C)c(OC)c1C | -11.7
COc1ccc(C(=O)N2CCC(Nc3cccnn3)CC2)c(F)c1 | -32
NC(=O)c1csc(N2CCN(C3CCc4ccccc4C3)CC2)n1 (stereo not drawn) | 47.6
COc1ccc2c(c1)CC(NCc1cccc(NC(C)=O)c1)CC2 (stereo not drawn) | 59.1
CNc1nccnc1C1CN(Cc2ccc3[nH]ccc3c2)CCO1 (stereo not drawn) | 21.1
O=C(COC1CCCC1)NCCCn1nc2ccccn2c1=O | -24.6
Cc1cccc(CN2CCC3(CC2)CN(c2cnn(C)c2)C(=O)CO3)n1 | 68.3
